Measurements published in PubChem BioAssay AID1159580 (chemical genetic matrix, 2015).
About 2,000 (36%) of roughly 5,500 compounds were called active. Not shown: some 18% with an inconclusive outcome. Cut-off read from the data, not from the text of the source: active = normalized growth mostly below about 0.91 (no sharp cut-off); inconclusive = no clear call, values can overlap the other calls; inactive = mostly above about 0.92. This is one part of the list.

Assay: chemical genetic growth profiling, strain panel (AID 1159580);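 note: tested at 20 µM; growth read once vehicle control cultures reached saturation at 30 °C; 1 = growth at the plate median or of vehicle wells; lower values mean less growth of the strain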
Conditions: growth OD

Measured: normalized growth

Cc1cccc(CN2CCN(C(c3ccccc3)c3ccc(Cl)cc3)CC2)c1 (stereo not drawn)
inactive: S. cerevisiae deletion strains, locus YKL009W, strain mrt4, active compounds read low 0.971 | S. cerevisiae deletion strains, locus YKL068W, active compounds read low 0.992 | S. cerevisiae deletion strains, locus YKL085W, strain MDH1 (second series), active compounds read low 0.978 | S. cerevisiae deletion strains, locus YKL085W, strain MDH1, active compounds read low 0.978 | S. cerevisiae deletion strains, locus YKR026C, strain gcn3, active compounds read low 0.969 | S. cerevisiae deletion strains, locus YKR091W, strain srl3, active compounds read low 0.964 | S. cerevisiae deletion strains, locus YLR039C, strain RIC1, active compounds read low 1.31 | S. cerevisiae deletion strains, locus YLR102C, strain apc9, active compounds read low 0.99 | S. cerevisiae deletion strains, locus YLR113W, strain HOG1, active compounds read low 0.912 | S. cerevisiae deletion strains, locus YLR262C, strain YPT6 (second series), active compounds read low 0.905 | S. cerevisiae deletion strains, locus YLR262C, strain YPT6, active compounds read low 1.06 | S. cerevisiae deletion strains, locus YLR268W, strain sec22, active compounds read low 0.895 | S. cerevisiae deletion strains, locus YLR342W, strain FKS1 (second series), active compounds read low 0.791 | S. cerevisiae deletion strains, locus YLR342W, strain FKS1, active compounds read low 0.929 | S. cerevisiae deletion strains, locus YLR357W, strain rsc2, active compounds read low 0.908 | S. cerevisiae deletion strains, locus YLR371W, strain rom2, active compounds read low 0.964 | S. cerevisiae deletion strains, locus YLR384C, strain iki3, active compounds read low 0.992 | S. cerevisiae deletion strains, locus YML124C, strain tub3, active compounds read low 0.977 | S. cerevisiae deletion strains, locus YMR078C, strain ctf18, active compounds read low 0.986 | S. cerevisiae deletion strains, locus YMR307W, strain GAS1, active compounds read low 0.611 | S. cerevisiae deletion strains, locus YNL183C, strain NPR1, active compounds read low 0.947 | S. cerevisiae deletion strains, locus YNL250W, strain rad50, active compounds read low 0.983 | S. cerevisiae deletion strains, locus YNL271C, strain bni1, active compounds read low 0.988 | S. cerevisiae deletion strains, locus YNL298W, strain CLA4, active compounds read low 0.988 | S. cerevisiae deletion strains, locus YNL307C, strain MCK1, active compounds read low 0.96 | S. cerevisiae deletion strains, locus YNL322C, strain KRE1, active compounds read low 0.972 | S. cerevisiae deletion strains, locus YNR049C, strain mso1, active compounds read low 0.983 | S. cerevisiae deletion strains, locus YOL012C, strain htz1 0.942 | S. cerevisiae deletion strains, locus YOR061W, strain CKA2, active compounds read low 0.916 | S. cerevisiae deletion strains, locus YOR069W, strain VPS5, active compounds read low 0.955 | S. cerevisiae deletion strains, locus YOR080W, strain dia2, active compounds read low 0.937 | S. cerevisiae deletion strains, locus YOR136W, strain idh2, active compounds read low 0.937 | S. cerevisiae deletion strains, locus YOR144C, strain elg1, active compounds read low 0.973 | S. cerevisiae deletion strains, locus YOR231W, strain MKK1, active compounds read low 0.887 | S. cerevisiae deletion strains, locus YOR316C, strain cot1, active compounds read low 0.98 | S. cerevisiae deletion strains, locus YPL241C, strain CIN2, active compounds read low 0.956 | S. cerevisiae deletion strains, locus YPL256C, strain CLN2, active compounds read low 0.94 | S. cerevisiae deletion strains, locus YPR119W, strain clb2, active compounds read low 0.996 | S. cerevisiae deletion strains, locus YPR141C, strain kar3, active compounds read low 0.989
active: S. cerevisiae deletion strains, locus YJR075W, strain HOC1, active compounds read low 0.794 | S. cerevisiae deletion strains, locus YKL160W, strain elf1, active compounds read low 0.75 | S. cerevisiae deletion strains, locus YKR001C, strain vps1, active compounds read low 0.47 | S. cerevisiae deletion strains, locus YLL001W, strain dnm1, active compounds read low 0.81 | S. cerevisiae deletion strains, locus YLL026W, active compounds read low 0.8 | S. cerevisiae deletion strains, locus YLL041C, strain sdh2, active compounds read low 0.926 | S. cerevisiae deletion strains, locus YLR027C, strain aat2, active compounds read low 0.744 | S. cerevisiae deletion strains, locus YLR058C, strain SHM2, active compounds read low 0.766 | S. cerevisiae deletion strains, locus YLR221C, strain rsa3, active compounds read low 0.601 | S. cerevisiae deletion strains, locus YLR258W, strain gsy2, active compounds read low 0.721 | S. cerevisiae deletion strains, locus YLR320W, strain mms22, active compounds read low 0.713 | S. cerevisiae deletion strains, locus YLR330W, strain CHS5, active compounds read low 0.743 | S. cerevisiae deletion strains, locus YLR370C, strain arc18, active compounds read low 0.853 | S. cerevisiae deletion strains, locus YLR418C, strain cdc73, active compounds read low 0.365 | S. cerevisiae deletion strains, locus YML016C, strain PPZ1, active compounds read low 0.887 | S. cerevisiae deletion strains, locus YML032C, strain rad52, active compounds read low 0.831 | S. cerevisiae deletion strains, locus YML120C, strain ndi1, active compounds read low 0.616 | S. cerevisiae deletion strains, locus YMR058W, strain fet3, active compounds read low 0.873 | S. cerevisiae deletion strains, locus YMR125W, strain sto1, active compounds read low 0.854 | S. cerevisiae deletion strains, locus YMR129W, active compounds read low 0.876 | S. cerevisiae deletion strains, locus YMR205C, strain PFK2, active compounds read low 0.802 | S. cerevisiae deletion strains, locus YMR223W, strain ubp8, active compounds read low 0.809 | S. cerevisiae deletion strains, locus YMR231W, strain pep5, active compounds read low 0.526 | S. cerevisiae deletion strains, locus YMR263W, strain SAP30, active compounds read low 0.754 | S. cerevisiae deletion strains, locus YNL067W, strain RPL9B, active compounds read low 0.789 | S. cerevisiae deletion strains, locus YNL071W, strain lat1, active compounds read low 0.801 | S. cerevisiae deletion strains, locus YNL209W, strain ssb2, active compounds read low 0.54 | S. cerevisiae deletion strains, locus YNL233W, strain BNI4, active compounds read low 0.692 | S. cerevisiae deletion strains, locus YNL248C, strain rpa49, active compounds read low 0.806 | S. cerevisiae deletion strains, locus YNL322C, strain KRE1 (second series), active compounds read low 0.685 | S. cerevisiae deletion strains, locus YNR052C, strain pop2, active compounds read low 0.724 | S. cerevisiae deletion strains, locus YOL147C, strain pex11, active compounds read low 0.913 | S. cerevisiae deletion strains, locus YOR001W, strain rrp6, active compounds read low 0.802 | S. cerevisiae deletion strains, locus YOR070C, strain gyp1, active compounds read low 0.735 | S. cerevisiae deletion strains, locus YOR083W, strain WHI5, active compounds read low 0.689 | S. cerevisiae deletion strains, locus YOR106W, strain vam3, active compounds read low 0.549 | S. cerevisiae deletion strains, locus YOR184W, strain ser1, active compounds read low 0.833 | S. cerevisiae deletion strains, locus YOR265W, strain rbl2, active compounds read low 0.774 | S. cerevisiae deletion strains, locus YOR270C, strain vph1, active compounds read low 0.524 | S. cerevisiae deletion strains, locus YOR290C, strain snf2, active compounds read low 0.764 | S. cerevisiae deletion strains, locus YPL051W, strain arl3, active compounds read low 0.496 | S. cerevisiae deletion strains, locus YPL055C, strain LGE1, active compounds read low 0.439 | S. cerevisiae deletion strains, locus YPL078C, strain atp4, active compounds read low 0.887 | S. cerevisiae deletion strains, locus YPL106C, strain sse1, active compounds read low 0.828 | S. cerevisiae deletion strains, locus YPL240C, strain hsp82, active compounds read low 0.808 | S. cerevisiae deletion strains, locus YPR163C, strain tif3, active compounds read low 0.721 | S. cerevisiae deletion strains, locus YPR167C, strain met16, active compounds read low 0.884 | S. cerevisiae deletion strains, strain wtn01, active compounds read low 0.761 | S. cerevisiae strains, strain wild type, active compounds read low 0.812
